WT yeast gro inh – growth inhibition of WT yeast, mitochondrial fusion screen; mitochondrial fusion phenotypic screen, WT strain; inhibition, % at 10 µM; hit rate 2.1% among 190,000; AID 1362; in the data active = inhibition above about 58%; tested in S. cerevisiae
L major viab – inhibitors of Leishmania major promastigote growth; Leishmania major promastigotes, resazurin fluorescence viability; inhibition, % at 10 µM; hit rate 9% among 200,000; in the data active = inhibition above about 50%;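 note: promastigotes grown with compound for 44 hours at 28 °C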
Calpain2 inh – blocks pig calpain II enzyme activity; AID 1236; purified calpain II, fluorogenic peptide substrate, 30 min; inhibition, % at 16 µM; hit rate 0.37% among 220,000;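 active = inhibition above about 50%, limit read from the data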
ROMK mod – modulators of human ROMK potassium channel; Tet-inducible ROMK, thallium flux fluorescence; actives lie on both sides; B-score at 10 µM; hit rate 2% among 130,000; AID 1918;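 active = signal ratio slope over the read window, or its plate-corrected B-score, at least 3 SD from the plate mean, either direction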;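 note: B-score of the F/F0 ratio slope over 7 to 12 s after thallium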
Target sequence (P48048 whole entry, looked up): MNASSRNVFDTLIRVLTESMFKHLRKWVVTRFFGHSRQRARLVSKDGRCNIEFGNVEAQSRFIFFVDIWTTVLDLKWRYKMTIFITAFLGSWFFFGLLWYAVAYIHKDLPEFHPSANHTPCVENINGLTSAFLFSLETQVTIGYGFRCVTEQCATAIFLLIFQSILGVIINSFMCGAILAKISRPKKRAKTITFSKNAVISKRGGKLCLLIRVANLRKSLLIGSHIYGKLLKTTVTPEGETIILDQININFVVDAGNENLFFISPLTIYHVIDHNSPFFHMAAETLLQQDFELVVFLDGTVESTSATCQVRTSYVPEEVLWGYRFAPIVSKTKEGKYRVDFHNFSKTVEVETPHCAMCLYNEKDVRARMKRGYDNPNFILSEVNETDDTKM
Cl transport mod – modulators of human KCC2 chloride dependent transport | KCC2 cells, thallium flux FluoZin-2 fluorescence | B-score of Tl+ flux slope (higher = more flux/activation; lower = inhibition) at 10 µM | hit rate 2.2% among 190,000;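 active = thallium flux slope and its plate-corrected score both differing from the plate sample mean at a set confidence after two filtering rounds, in either direction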;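 note: slope of fluorescence scaled to starting intensity during 10 to 20 s after thallium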
ROMK hit retest – human ROMK channel modulation, retest confirmation; normalized thallium flux (F/F0 slope) at 10 µM; hit rate 54% among 3,000; shares compounds with ROMK mod; ROMK thallium flux, fluorescence ratio; active compounds read low;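 active = Flux at 10 µM at least 3 SD below or above vehicle control mean in one or both replicates; inconclusive = no clear call, values can overlap the other calls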
Numbers without * were called inactive; ? = inconclusive; / = no result given. Compounds with a hit are over-represented: about 12% of the library has one in this group of screens.

SMILES	WT yeast gro inh	L major viab	Calpain2 inh	ROMK mod	Cl transport mod	ROMK hit retest
CC(=O)c1cccc(N2Cc3ccccc3C2=NC(=O)CCl)c1	2	7	-17	2.1	0.98	/
CCOC(=O)CN1C=C(c2ccc3ccccc3n2)C(C[N+](=O)[O-])c2ccccc21 (centres undefined)	50	99*	10	-3.8*	-1.9	0.049*
Cc1ccc2cc(CCNC(=O)c3ccc4c(c3)OCO4)c(=O)[nH]c2c1C	-4	-3	-10	/	-2.8	/
O=C(NCCN1CCOCC1)c1cccs1	-7	-4	-25	/	-0.53	/
Cc1cccc(NC(=S)N(CCN(C)C)Cc2cc3cc(C)cc(C)c3[nH]c2=O)c1	-2	98*	-19	-4.9*	-0.11	0.06*
Cc1ccc(CSCC(=O)NCc2ccco2)cc1	-6	-5	-19	0.54	-0.03	/
COc1ccc(NS(=O)(=O)c2cc(NC(=O)CCSc3ccccc3)ccc2OC)cc1	2	12	-3	-1.3	-3.4	/
Cc1cc(/C=C(\C#N)C(=O)NCc2cccs2)c(C)n1-c1ccccc1F	9	13	-105	/	-0.19	/
Cc1ccc(NC(=S)NCCCN2CCOCC2)cc1C	/	/	6	-0.12	0.15	/
O=c1c2cccc3c2c(nn1CN1CCOCC1)-c1ccccc1-3	0	23	-127	/	1.1	/
COc1cc(C(=O)N2CCC(c3nc(-c4cccnc4)no3)CC2)cc(OC)c1OC	-4	2	27	1.3	-0.44	/
Cc1c(CCOC(=O)CC23CC4CC(CC(C)(C4)C2)C3)sc[n+]1CC(=O)c1ccccc1	3	92*	18	-4.1*	0.51	0.047*
Cc1ccc(C)n1-c1nccc(-c2ccco2)n1	-21	-4	-204	-1.2	-0.38	/
COc1ccc(/C=C2/SC(=O)N(NS(=O)(=O)c3ccccc3)C2=S)cc1OC	34	-9	31	-1.3	/	/
CN(Cc1ccccc1)Cc1nc2c(c(=O)n(C)c(=O)n2C)n1CCCc1ccccc1	41	29	5	-3.6*	-0.47	0.065*
Cc1ccc(-n2c3nc(=O)[nH]c(=O)c-3cc3cc([N+](=O)[O-])ccc32)cc1	5	95*	-18	-6.6*	-2.1	0.038*
CN(C)C(CNC(=O)Cc1cccc(C(F)(F)F)c1)c1ccco1 (centres undefined)	-1	-1	2	-0.18	-0.56	/
COc1ccc(Cl)cc1NC(=O)CN(C)CC(=O)Nc1ccccc1N1CCOCC1	17	54*	20	5.1*	0.69	?
O=C1N/C(=N\c2ccccn2)SC1Cc1ccc(Cl)cc1 (centres undefined)	-4	-5	-19	0.3	/	/
COCCNC(=S)Nc1ccc2[nH]c(=O)[nH]c2c1	-2	3	1	1.8*	1.6	0.072
CCCNC(=S)N1CCN(C(c2ccccc2)c2ccccc2)CC1	69*	36	21	-3.2*	-0.65	0.082
COc1ccc(C=C2c3ccccc3C(=O)c3ccccc32)c(OC)c1	/	/	1	2.8*	-1.1	0.093
CCOC(=O)N1CCC(NC(=O)Cn2nc(Cc3ccncc3)c3ccccc3c2=O)CC1	8	-7	5	/	/	/
CCOC(=O)N/N=C(/C)c1ccc(N2C(=O)C3CCCCC3C2=O)cc1 (centres undefined)	-17	-5	-3	/	0.081	/
CCOC(=O)C(CC)Sc1nnc(COc2ccc(C)cc2)n1-c1ccccc1 (centres undefined)	31	29	-1	-4.5*	-2.4	0.066*
SMILES	WT yeast gro inh	L major viab	Calpain2 inh	ROMK mod	Cl transport mod	ROMK hit retest
CCCN1CCC(=O)N([C@H](CSc2ccc(OC)cc2)c2ccccc2)CC1	/	/	-19	/	-2.1	/
COc1ccccc1NS(=O)(=O)c1ccc(C)c(C(=O)NCC2CCCO2)c1 (centres undefined)	-5	-2	12	/	-0.41	/
Cc1nc2ccc(NC(=O)C3COc4ccccc4O3)cc2s1 (centres undefined)	/	/	-5	/	/	/
N#Cc1nc(-c2ccccc2Cl)oc1NCC1CCCO1 (centres undefined)	1	4	-34	/	-0.83	/
CC(=O)O/N=C1\C(=O)N(Cc2ccc(C)cc2)c2ccccc21	33	-11	58*	-5.2*	-0.34	0.063*
CC(=O)N(C(C)=O)N1C(=O)/C(=C/c2ccc(Cl)cc2)SC1=S	11	34	1	-3.2*	-0.69	0.053*
COc1cccc(-c2cc(C(=O)Nc3cccnc3)no2)c1	11	2	-2	5.9*	/	0.089
O=C(O)C(Oc1ccc2c3c(c(=O)oc2c1)CCC3)c1ccccc1 (centres undefined)	/	-8	-86	/	-0.094	/
Cc1ccc(NC(=O)NCC2CCN(Cc3cc(C)ccc3Cl)CC2)c(C)c1	11	25	10	-3.8*	0.021	0.054*
CCCn1c(=N)n(CC(O)COc2cccc(C)c2)c2ccccc21 (centres undefined)	8	96*	-14	-3.4*	/	0.051*
O=c1c2ccccc2nnn1COc1ccc(Cl)cc1Br	-23	-3	-10	-0.64	-1.8	/
